PubChem BioAssay AID1159580 (chemical genetic matrix, 2015)
Among all 5,500 compounds or so, about 2,000 (36%) were called active. About 18% were inconclusive and are not listed. No stated cut-off is given here; in the data, active means normalized growth mostly below about 0.91 (no sharp cut-off); inconclusive means no clear call, values can overlap the other calls; inactive means mostly above about 0.92. Some of the results follow.

Assay: chemical genetic growth profiling, strain panel (AID 1159580);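 further: tested at 20 µM; growth read once vehicle control cultures reached saturation at 30 °C; 1 = growth at the plate median or of vehicle wells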
Conditions: S. cerevisiae deletion strains, growth OD

Measured: normalized growth

C[N+](C)(CCOc1ccccc1)Cc1ccccc1
inactive: locus YHR030C, strain SLT2, stronger effect = lower value 0.888 | locus YOR231W, strain MKK1, stronger effect = lower value 0.887
active: locus YHR079C, strain IRE1, stronger effect = lower value 0.844 | locus YJL095W, strain BCK1, stronger effect = lower value 0.869 | locus YJR066W, strain TOR1, stronger effect = lower value 0.799 | locus YLR113W, strain HOG1, stronger effect = lower value 0.805 | locus YNL183C, strain NPR1, stronger effect = lower value 0.788 | locus YPL256C, strain CLN2, stronger effect = lower value 0.812
